Structures are written as SMILES. Hit rate of the full screen: of about 48,000 compounds, about 13,000 (27%) showed an effect of 50% or more. This is one part of the list.

For this test, the system named is Wolbachia pipientis. The test is described as follows: Anti-Wolbachia Cell-Based Screen. The test is classed as functional. Also noted: scale not given: in the data most compounds retested in dose-response had high values. The note with it: 5 µM.
Take `CC(C)n1cc2cc(NC(=O)Cn3cnnn3)ccc2n1`: the “Percent Effect” value is on record as 0.8884%.

Consider `COc1ccccc1N1CCN(CC[C@H](O)c2ccccc2)CC1=O`, for which the “Percent Effect” value is -5.081%.

With `COc1cc(C(=O)N2CCO[C@H]3[C@H](OCC4CC4)CC[C@@H]32)ccc1F`, the “Percent Effect” value is 35.93%.

Regarding `Cc1cccc(COc2ccc(C(C)N)cc2)c1.Cl` (stereo unspecified), the “Percent Effect” value amounted to 108.7%.

On to `O=C(CCNC(=O)C1=Cc2ccccc2OC1)NCc1ccncc1`, for which the “Percent Effect” value was -4.464%.

Regarding `COCCN1CCC(CN(CC2CCCO2)C(=O)CCNC(C)=O)CC1` (stereo unspecified), the “Percent Effect” value turned out to be -5.608%.

In the case of `COc1nc2c(cc1C(=O)N(C)Cc1n[nH]c3c1CCCC3)CCC2`, the “Percent Effect” value is on record as -1.669%.

As to `COCCN(Cc1ccco1)Cc1nc(-c2ccccc2)no1`, the “Percent Effect” value is given as 2.564%.

With `CNc1cc(CCNC(=O)c2cccnc2)nc(-c2ccncc2)n1`, the “Percent Effect” value was found to be -9.73%.

Consider `CC(C)COCC1CN(Cc2ccoc2)Cc2ncn(C)c21` (stereo unspecified), for which the “Percent Effect” value is on record as 128.9%.

With `N#Cc1cc2c(nc1SCc1cc(O)nc(O)n1)CCCCC2`, the “Percent Effect” value came out at 128.9%.

For `CCOC1CCN(C(=O)NCc2ccc(CN3CCOCC3)cc2)CC1`, the “Percent Effect” value is given as -24.74%.

Take `CC(=O)N1CCN(Cc2ccc(F)c(C(F)(F)F)c2)CC(O)C1` (stereo unspecified): the “Percent Effect” value is reported as -17.39%.

Regarding `Cc1cn2c(=O)c(-c3ccnc(NC4CCOCC4)n3)cnc2s1`, the “Percent Effect” value came to 101.9%.

On to `Cc1ccc(C)c(C(O)CN(C)Cc2nnc3ccccn23)c1` (stereo unspecified), for which the “Percent Effect” value is recorded as -3.237%.

Take `CN(C)CCN(C)c1ccc(-c2nc(COc3ccccc3)no2)cn1`: the “Percent Effect” value is -2.014%.

`Cc1nc(S(=O)(=O)CCn2cccn2)n(CC2CCCO2)c1C` (stereo unspecified): the “Percent Effect” value was -14.31%.

`COc1cccc(CN2CCC3(CC2)CCN(c2ncc(C)cn2)C3)c1.O=C(O)C(F)(F)F`: the “Percent Effect” value is listed as -9.924%.

Consider `CCN(Cc1noc(C)n1)C(=O)C(c1ccccc1C)N(C)C` (stereo unspecified), for which the “Percent Effect” value is on record as 20.53%.

In the case of `CCOCC1CN(C(=O)[C@H]2CCCO2)Cc2nnn(CC3CC3)c21` (stereo partly specified), the “Percent Effect” value is 0.1287%.

As for `COCCN1CCC(NCc2cc(F)ccc2F)C1` (stereo unspecified), the “Percent Effect” value is reported as 105%.

Regarding `CCSCCC(C)NC(=O)Nc1cccn(C)c1=O` (stereo unspecified), the “Percent Effect” value is on record as -9.489%.

Turning to `c1ncn(CC2CN(Cc3noc(C4CC4)n3)CCO2)n1` (stereo unspecified), the “Percent Effect” value is listed as 0.6807%.

For the compound `CN1CC(=O)N(c2cccc(F)c2)CC12CCN(Cc1cncn1C)C2.O=C(O)C(F)(F)F.O=C(O)C(F)(F)F` (stereo unspecified), the “Percent Effect” value is listed as -8.718%.

On to `COc1ccccc1CNc1cnn(CC(F)F)c1`, for which the “Percent Effect” value was 103.3%.

For the compound `O=C(Cc1cnc(-c2c(Cl)cccc2Cl)s1)N1CCOCC1`, the “Percent Effect” value is 134.1%.

Consider `Cc1cnn(CC2CCCN2C(=O)c2cnc(-c3ccco3)s2)c1` (stereo unspecified), for which the “Percent Effect” value is on record as 107.8%.

For `O=C([C@H]1CCCO1)N1CCC2(CCCN(CCOc3ccccc3)C2)C1` (stereo partly specified), the “Percent Effect” value is recorded as 105.8%.

Regarding `Cc1ccsc1C(=O)N1CC(C(=O)N2CCOCC2)C2(CCOCC2)C1` (stereo unspecified), the “Percent Effect” value is on record as -2.409%.

In the case of `CCN(Cc1cccs1)S(=O)(=O)N(C)C(C)C`, the “Percent Effect” value is recorded as 15.86%.

For the compound `COc1c(F)cc(-c2cccc3c2OC(CN)C3)cc1F` (stereo unspecified), the “Percent Effect” value was 6.268%.

In the case of `N#Cc1nccnc1N1CCC(Cc2ccccc2)C1` (stereo unspecified), the “Percent Effect” value worked out at -1.044%.

As for `Cc1cnn(CC2CCCN2C(=O)c2cccc3c2OCO3)c1` (stereo unspecified), the “Percent Effect” value is recorded as -6.859%.

On to `CC(C)c1noc(CCC(=O)NC(C)c2nnc3n2CCC3)n1` (stereo unspecified), for which the “Percent Effect” value is given as -10.52%.

On to `CCc1ccc(NC(=O)C2CCN(C(=O)COC)CC2)cc1`, for which the “Percent Effect” value is -3.205%.

Consider `O=C(O)C(F)(F)F.O=C([C@H]1CN(Cc2ccc(F)cc2)C[C@H]2OCC[C@@H]12)N1CCCO1`, for which the “Percent Effect” value is reported as 1.984%.

Take `CNC(=O)N1CC[C@@H]2CN(Cc3ccccc3)S(=O)(=O)[C@@H]2CC1`: the “Percent Effect” value was 102%.

For `CCN(C(C)=O)C1CCN(c2nccc(CCC(F)(F)F)n2)C1` (stereo unspecified), the “Percent Effect” value was -1.785%.

Turning to `O=C(O)C(F)(F)F.O=C(c1ccc(F)cc1)N1CCC2(CCN(Cc3ccccn3)C2=O)C1` (stereo unspecified), the “Percent Effect” value was determined as 89.07%.

Consider `CSc1ccccc1CN1C[C@@H]2CC[C@H](C1)N(CC1CC1)C2=O`, for which the “Percent Effect” value is -21.61%.

As to `COc1cc(C)sc1C(=O)NCCNc1ccccc1`, the “Percent Effect” value is -4.959%.

With `Cc1cnc(N2CCC3(CC2)CC(NC(=O)C(C)C)CO3)nc1` (stereo unspecified), the “Percent Effect” value was determined as -15.93%.

For `COCC(=O)NC1CC2(CCN(CCO)CC2)c2ccccc21.O=C(O)C(F)(F)F` (stereo unspecified), the “Percent Effect” value is 86.71%.

In the case of `CC1NC(=O)COC12CCN(C(=O)Cc1ccsc1)CC2` (stereo unspecified), the “Percent Effect” value is listed as -21.8%.

Turning to `Cc1ccc(CNCC2Cn3nncc3CO2)o1` (stereo unspecified), the “Percent Effect” value came to 84.72%.

Take `CN1CC(c2ccccc2)CC12CCN(C(=O)c1c(Cl)cnn1C)CC2` (stereo unspecified): the “Percent Effect” value was 11%.

Turning to `CNc1cnc(CC2COCCN(Cc3cccc(C)n3)C2)cn1` (stereo unspecified), the “Percent Effect” value was 107%.

Turning to `CC(C(=O)Nc1ncccn1)N1CCCN(c2nccs2)CC1` (stereo unspecified), the “Percent Effect” value is on record as -8.894%.

Turning to `O=C(N[C@@H]1CCCNC1)C1(Oc2ccc(Cl)cc2)CCNCC1`, the “Percent Effect” value is listed as -9.041%.

`Cn1cc(C2CCCN2C(=O)c2cnc(-c3ncccn3)s2)cn1` (stereo unspecified): the “Percent Effect” value was determined as 107.5%.

Regarding `CS(=O)(=O)NC[C@@H]1OC[C@H]2CN(C(=O)c3cnccn3)CC[C@H]21`, the “Percent Effect” value is recorded as -5.14%.

For the compound `CN(Cc1ccco1)C[C@H]1OC[C@@H]2CCN(Cc3cccnc3)C[C@@H]21.O=C(O)C(F)(F)F.O=C(O)C(F)(F)F.O=C(O)C(F)(F)F`, the “Percent Effect” value amounted to 7.341%.

For `Cc1cccc(CN2CCC(N(C)Cc3nnc(C4CC4)n3C)C2)c1` (stereo unspecified), the “Percent Effect” value is listed as 125.1%.

Consider `Cc1nc2n(n1)CC(NCc1nc(-c3cccnc3)no1)CC2` (stereo unspecified), for which the “Percent Effect” value was -5.692%.

Take `CS(=O)(=O)N1CCc2[nH]nc(Cc3cccs3)c2C1`: the “Percent Effect” value was found to be 98.95%.

Regarding `CCN(C)S(=O)(=O)NCC1(c2cccc(Br)c2)CC1`, the “Percent Effect” value is on record as 0.1722%.

The values are drawn from ChEMBL document CHEMBL3988442, “University of Dundee, Small-Polar-MMV Screening Library” (2021).
